Screening data from PubChem BioAssay.
Only some compounds are listed: those with a hit (about 3.5% of all), similar ones and a draw of the others.
GDH-TPI inh: counter-screen for M. tuberculosis FBA inhibitors: GDH-TPI coupled enzymes; 360,000 tested, 1.2% active; inhibition, % at 4.8 µM; GDH-TPI coupled enzyme counterscreen, NADH absorbance; in the data active means inhibition above about 30%;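 further: 0% = DMSO wells and 100% = wells lacking the enzyme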
Rv3671c inh: Rv3671c (M. tuberculosis) protease inhibition | inhibition, % at 5.96 µM | 320,000 tested, 0.048% active; in the data active means inhibition above about 38%;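 further: extracellular domain of Rv3671c used as enzyme; 0% = enzyme with DMSO and 100% = no enzyme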
FBA Mtb inh: inhibitors of M. tuberculosis fructose-bisphosphate aldolase | P9WQA3 | purified M. tuberculosis FBA, fluorescence read-out | inhibition, % at 1 µM | 360,000 tested, 2.3% active | AID 588726; in the data active means inhibition above about 27%;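 further: 0% = vehicle and 100% = reference inhibitor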
Mtb UGM inh: Mtb UDP-galactopyranose mutase inhibition; P9WIQ1; purified UGM, fluorescence polarization probe displacement; inhibition, % at 10 µM; 320,000 tested, 0.06% active; AID 504406; in the data active means inhibition above about 10%, passing the limit was not always enough
Target sequence (P9WIQ1 whole entry, looked up): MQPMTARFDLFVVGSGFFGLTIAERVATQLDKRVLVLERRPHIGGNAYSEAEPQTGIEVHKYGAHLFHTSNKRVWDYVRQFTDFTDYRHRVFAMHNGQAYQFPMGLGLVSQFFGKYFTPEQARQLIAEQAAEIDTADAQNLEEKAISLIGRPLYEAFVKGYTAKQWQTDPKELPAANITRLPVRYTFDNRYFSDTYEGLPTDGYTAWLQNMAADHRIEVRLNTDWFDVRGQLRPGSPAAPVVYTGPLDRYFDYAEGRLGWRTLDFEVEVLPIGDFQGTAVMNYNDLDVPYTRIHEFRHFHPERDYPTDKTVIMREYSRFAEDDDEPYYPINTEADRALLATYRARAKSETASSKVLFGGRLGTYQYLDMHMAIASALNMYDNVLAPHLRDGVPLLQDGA
An asterisk follows results filed as active; / = no result given; + = active, no number.

SMILES | GDH-TPI inh | Rv3671c inh | FBA Mtb inh | Mtb UGM inh
O=C(N/N=C/c1cc(Br)c(O)c(Br)c1)c1cccnc1 | 30.7* | 5.0 | -0.3 | 0.3
COC(=O)CC1C(=O)NCCN1C(=O)c1oc2c(C)c(C)ccc2c1C (centres undefined) | -4.0 | / | 0.0 | /
NC(=O)N/N=C/c1ccc(-c2ccc(S(=O)(=O)Nc3ncccn3)cc2)o1 | 37.0* | / | 8.9 | /
Cc1[nH]n(-c2ccc([N+](=O)[O-])cc2)c(=O)c1C=NCCN1CCN(C(=O)c2cccc(F)c2)CC1 | 33.6* | 9.4 | -2.3 | -1.9
O=C(COC(=O)/C=C/c1cccc(F)c1)Nc1cccc(S(=O)(=O)NC2=NCCCCC2)c1 | 3.2 | -3.5 | 0.6 | -0.4
COCc1cc(C)n(CC(=O)Nc2ccc3c(c2)OCO3)c(=O)c1C#N | 31.9* | 2.7 | -0.2 | -2.7
Cc1cccn2c(=O)c3cc(C(=O)NCc4ccccc4)c(=N)n(CCCN4CCOCC4)c3nc12 | 5.6 | / | 124.7* | /
COc1ccc(-c2ccc3oc(-c4ccc(OC)cc4)c(C#CC4(O)CCCCC4)c3c2)cc1 | 43.5* | -37.3 | 13.6 | 2.4
CC(=O)N1CCOc2ccc(S(=O)(=O)NCC3CCC(C(=O)Nc4ncccc4C)CC3)cc21 (centres undefined) | -1.6 | 5.8 | -6.9 | -1.8
CCn1cc(/C=C(\NC(=O)c2ccccc2F)C(=O)N2CCN(C)CC2)c2ccccc21 | 38.9* | / | 0.7 | /
Cc1cc(OC(C)C(=O)NCc2cccnc2)c2c(C)c(Cc3ccccc3)c(=O)oc2c1 (centres undefined) | 19.6 | -8.7 | 18.8 | -0.9
O=C(NCCC1=CCCCC1)c1ccc(=O)oc1 | 52.4* | 4.3 | -1.9 | 0.7
Cc1ccc2[nH]c3c(=S)nc[nH]c3c2c1 | 25.8 | -8.2 | -0.2 | 3.1
Cc1cccc(-c2nc(CS(=O)CC(=O)NC3CCCC3)c(C)o2)c1 (centres undefined) | 10.0 | / | 4.4 | /
O=c1c2ccccc2nc(-c2ccco2)n1CCc1ccc(O)cc1 | 1.3 | -6.5 | 5.1 | 1.3
Nc1ncnc2c1ncn2-c1ccccc1Cl | 4.7 | / | -1.6 | /
CC1(C(=O)NCCc2ccccc2)Cc2c(-c3ccc(C(N)=O)cc3)ccnc2O1 (centres undefined) | 12.4 | / | 3.4 | /
C=CCn1c(CNC(=O)c2ccccc2F)nnc1SCC(=O)NC(C)c1ccccc1 (centres undefined) | -3.9 | -0.5 | 0.0 | 0.4
CN(CCO)c1nc(N)c(C#N)c(CC#N)c1C#N | 33.8* | -9.8 | 0.8 | 2.0
CC(=NNc1ccccc1)C(C)=NNc1ccccc1 | 8.2 | / | -1.2 | /
COc1cc(/C=N/NC(=O)Cc2ccccc2)cc([N+](=O)[O-])c1O | 58.6* | 7.0 | -7.3 | 2.0
OCc1ccc(-c2cccc3nccn23)cc1 | 12.8 | / | + | /
O=C(/C=C/c1ccco1)Nc1ccccn1 | 72.8* | -3.5 | -0.5 | 0.0
Cc1ccc(NC(=O)C2(C)CCN2C(=O)Cc2ccccc2Cl)cc1C (centres undefined) | 11.1 | / | 6.6 | /
O=C(COC(=O)COc1ccc(Cl)cc1)NC1CCCC1 | 9.2 | -2.9 | 1.5 | 1.1
SMILES | GDH-TPI inh | Rv3671c inh | FBA Mtb inh | Mtb UGM inh
Cc1cc(NC(=O)CCSc2nc(-c3ccco3)cc(C(F)(F)F)n2)no1 | 10.4 | -0.7 | -4.6 | -0.2
Cc1c(C(=O)N2CCCC2)sc(NC(=O)c2ccccc2)c1C#N | 25.9 | -3.8 | -1.2 | 3.3
CC(C)NC(=O)N(Cc1ccccc1)Cc1cccs1 | -2.9 | -3.0 | -1.1 | -0.8
CSc1ccc(CN2CCN(C(=O)Cc3ccccc3)CC2)cc1 | 31.0* | 4.6 | 2.3 | -1.7
COc1ccc(-n2c(N)c(C(=O)NCc3ccco3)c3nc4ccccc4nc32)cc1OC | 11.2 | -1.9 | 5.4 | 0.0
COc1ccc2cc(C(=O)C3CCCN(C(=O)c4ccnn4C)C3)ccc2c1 (centres undefined) | 8.8 | -3.7 | 155.2* | -1.4
Cc1ccc(CNc2nc(N)c([N+](=O)[O-])c(NCCO)n2)cc1 | 52.4* | 0.5 | -2.6 | -1.9
Cc1cc2[nH]c(=O)c(=O)[nH]c2cc1S(=O)(=O)Nc1cccc(F)c1 | 7.4 | 2.0 | 1.8 | -1.8
CC(Oc1ccc2c3c(c(=O)oc2c1)CCC3)C(=O)NCc1ccccn1 (centres undefined) | 1.6 | 2.2 | 15.1 | -0.5
CC1(C)CC(=O)C2=C(C1)c1c(ccc3ccccc13)NC2c1ccc(OCC(=O)O)cc1 (centres undefined) | 17.8 | -9.8 | + | 0.1
CCC(C(=O)Nc1cccc(C(=O)O)c1C)c1ccccc1 (centres undefined) | 8.0 | -4.1 | 143.1* | -1.2
N#Cc1cccc(S(=O)(=O)NCC(=O)OCC(=O)NCc2ccccc2)c1 | -3.9 | -16.3 | -0.7 | /
CCN1C(=O)CSc2ccc(C(=O)NCc3ccc(OC)cc3)cc21 | -11.9 | -11.1 | -4.5 | 5.8
Cn1c2ccccc2c(=O)c2ccc(C#CC3(O)CCCCC3)cc21 | 12.1 | -33.9 | 170.6* | 2.9
Cc1cc(C(=O)N/N=C/c2ccc(O)c([N+](=O)[O-])c2)n[nH]1 | 42.6* | -10.5 | -8.6 | 2.3
Cc1ccc(NC(=O)C2C3C=CC4(O3)C2C(=O)N(CCCN2CCCCC2)C4C(=O)NC2CCCCC2)cc1C (centres undefined) | -1.1 | 3.5 | -1.9 | 0.8
CC(C#N)Sc1ncnc2sc3c(c12)CCC3 (centres undefined) | -6.5 | -0.8 | -2.3 | 0.1
O=C1CC(c2ccc(O)cc2)Oc2cc(O)ccc21 (centres undefined) | 15.3 | -11.6 | 2.1 | 0.2
Cc1cc(NC(=O)CSc2nc(-c3ccco3)cc(C(F)(F)F)n2)no1 | 24.3 | 5.4 | 3.6 | 1.0
COCCCNC(=O)c1c(N)n(-c2ccc(S(N)(=O)=O)cc2)c2nc3ccccc3nc12 | 25.4 | -2.9 | + | -0.7
COc1ccc(/C=N/Nc2ccc(C(=O)O)cc2)cc1OC | 46.8* | 5.6 | -1.7 | -0.9
CC(=O)Nc1nc2nc(-c3ccccc3)cc(-c3ccccc3)n2n1 | 25.8 | -8.9 | 60.2* | -2.8
CCOC(=O)C1CCN(C(=O)c2cc3c(=O)n4ccccc4nc3s2)CC1 | 14.4 | -0.9 | 159.2* | -0.7
CC(C)n1c(-c2ccc(N(C)C)cc2)nc2ccccc21 | 11.0 | 3.7 | 184.6* | 1.0
COc1ccc(-c2cnnc(N/N=C/c3ccc(OC)c(OC)c3)n2)cc1 | 53.9* | 6.0 | -1.8 | -0.8
CC1C(=O)C(C)C(c2ccco2)NC1c1ccco1 (centres undefined) | -0.9 | 3.8 | -1.5 | 4.2
Cc1nc([N+](=O)[O-])cn1CC(=O)Nc1ccc(F)c(Cl)c1 | 14.4 | -6.6 | -1.3 | 0.6
CC(=C/c1ccccc1)/C=N/NC(=O)c1cnccn1 | 42.6* | 3.4 | -2.3 | 0.0
